This is an account of results in PubChem BioAssay (NCI).

The panel holds about 83,000 compounds, 20% with a hit somewhere; the sample as a whole holds those more often.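 Single-dose data. Exposure time 48 hours. Values below 10 considered active.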 Values without a mark were called inactive. Activity calls are given as the source filed them.

Holding throughout (experiment): NCI-60 one-dose screen, 48 h (100 = growth as untreated, 0 = no growth, -100 = all killed)
Holding throughout (conditions): 10 µM unless noted

The test system of assay [1] is NCI-H23 lung.
In assay [2] the test system is NCI-H226 lung.
Assay [3] deals with NCI-H322M lung.
In assay [4] the test system is HOP-62 NSCLC.
Assay [5] has as its system NCI-H460 lung.
The test system of assay [6] is HOP-92 NSCLC.
Assay [7] relates to NCI-H522 lung.
Assay [8] concerns A549/ATCC NSCLC.
For assay [9], the system named is 786-0 renal.
Assay [10] relates to COLO 205 colon.
The subject of assay [11] is DU-145 prostate.
The subject of assay [12] is K-562 leukemia.
The test system of assay [13] is MALME-3M melanoma.
In assay [14] the test system is MDA-MB-231 breast.
Assay [15] concerns RXF 393 renal.
Assay [16] deals with SF-268 CNS.
In assay [17] the test system is SF-295 CNS.
Assay [18] relates to SF-539 CNS.
The subject of assay [19] is UACC-257 melanoma.
Assay [20] deals with M14 melanoma.

Regarding `[Cl][Hg][c]1cc[c]([Hg][Cl])o1`, the growth in assay [1] was 63.5%; in assay [2], 99.1%; in [3], 96.9%; in assay [4], 72.9%; in assay [5] it was 68.6%; in assay [6], -29.1% (active). The growth was 2.99% (active) in [7]; 88.4% in [8]; -74.8% (active) in assay [9]; 6.94% (active) in assay [10]; 70.6% in assay [11]; 7.68% (active) in [12]. The growth was -51.6% (active) in assay [13]; 22.7% in [14]; 62.1% in assay [15]; 51.3% in [16]; 93.4% in assay [17]; 75% in assay [18]. In addition, the growth in [19] is 65.5%; in assay [20] it was 14.8%.
As to `COc1cccc2c1c(C(=O)C(=O)Nc1cc(C)no1)cn2Cc1ccc(F)cc1`, the growth in assay [1] is 78.8%; in assay [2] it was 75.5%; in assay [3], 94.7%; in assay [4] it was 64.1%; in [5], 71.3%; in [6], 57.4%. For the same compound, the growth in assay [7] is 72.5%; in [8] it was 91.9%; in [9] it was 64.1%; in [10] it was 95.4%; in [11], 74.2%; in [12], 13.4%. The growth in assay [13] is 69.3%; in [14] it was 77.5%; in assay [15] it was 77.4%; in [16], 64.3%; in assay [17], 73.6%; in assay [18], 67.2%. For the same compound, the results for the growth in [19] and in assay [20] were 81.4% and 45.7%, respectively.
Take `Clc1ccc(CSC(Cn2ccnc2)c2ccc(Cl)cc2Cl)cc1` (stereo not given): the growth in assay [1] is 27.1%; in assay [2] it was 52.2%; in assay [3], 63.3%; in assay [4], 52.6%; in assay [5] it was 23.2%; in assay [6], -4.58% (active). Moreover, the growth was 34.6% in assay [7]; 27.5% in [8]; 34.2% in assay [9]; -55.2% (active) in assay [10]; 68.3% in [11]; 10.2% in assay [12]. Besides, the growth in assay [13] was 21%; in [14], 64.7%; in assay [15], 15.3%; in assay [16], 50.2%; in assay [17], 10.7%; in assay [18] it was 44.4%. Besides, the figures for the growth in assay [19] and in [20] were 23.1% and 29.7%, respectively.
`Nc1c(F)cc(-c2nc3cc(F)ccc3[se]2)cc1F`: the growth in assay [1] was 49.4%; in assay [2] it was -11.3% (active); in assay [3], 70.8%; in assay [4], 58.9%; in assay [5], 14.5%; in assay [6], 74.8%. For the same compound, the growth in [7] was 84.8%; in assay [8], 46.5%; in assay [9] it was 104%; in assay [10] it was 13.4%; in assay [11] it was 99.8%; in assay [12], 85.8%. The growth in assay [13] was 101%; in [14] it was 54.6%; in [15], 105%; in assay [16], 91.4%; in [17], 87.8%; in assay [18], 96.3%. The figures for the growth in assay [19] and in assay [20] were 101% and 90%, respectively.
For `O=C(CC1(O)C(=O)Nc2ccccc21)c1ccc(C(=O)NCC2CCC3(CC2)OOC2(CCCCC2)OO3)cc1` (stereo not given), the growth in assay [1] was 50.4%; in assay [2], 63.6%; in assay [3], 88.9%; in assay [4] it was 63.8%; in assay [5] it was 77.1%; in assay [6], -53.6% (active). In addition, the growth in assay [7] was 54.9%; in assay [8], 57.9%; in assay [9] it was -34% (active); in [10] it was 80%; in assay [11], 76.3%; in assay [12], 39.6%. For the same compound, the growth is 56.1% in assay [13]; 67% in assay [14]; 98.1% in assay [15]; 82% in [16]; 76.2% in assay [17]; 81% in assay [18]. Moreover, the growth in [19] was 67.1%; in assay [20], 85.7%.
Regarding `CN(CCCCN(C)CCOS(C)(=O)=O)CCOS(C)(=O)=O`, the growth in [1] was 84%; in assay [2] it was 75%; in assay [3], 105%; in assay [4], 84.7%; in assay [5] it was 35.2%; in assay [6], 86.3%. Moreover, the growth is 81.3% in assay [7]; 78.9% in [8]; 100% in assay [9]; 74.2% in assay [10]; 96.7% in assay [11]; 93.3% in [12]. Also, the growth in [13] is 86.9%; in [14], 79.7%; in [15], 90.1%; in assay [16], 66.4%; in assay [17], 109%; in assay [18], 47.2%. The growth in [19] was 82.3%; in [20], 76.4%.
For `CC[C@H](C)[C@@H]([C@@H](CC(=O)N1CCC[C@H]1[C@H](OC)[C@@H](C)C(=O)N[C@H](C)[C@@H](O)c1ccccc1)OC)N(C)C(=O)[C@@H](NC(=O)[C@@H](NC)C(C)C)C(C)C`, the growth in assay [1] is 27.9%; in [2], 66.9%; in assay [3], 50.8%; in [4], 25.8%; in assay [5], 9.17% (active); in assay [6] it was 11.5%. The growth in assay [7] is -36.1% (active); in assay [8] it was 21.4%; in assay [9], 21.2%; in assay [10], -72.1% (active); in [11] it was 10.5%; in [12], 11%. Also, the growth is 55.6% in assay [13]; 16.9% in assay [14]; 46% in [15]; 39% in assay [16]; 10.8% in [17]; -13.9% (active) in assay [18]. Besides, the growth in assay [19] was 65.7%; in [20] it was 1.24% (active).
With `C[N+](C)(C)Cc1cc(Cl)ccc1O`, the growth in assay [1] is 97.7%; in [2], 98.6%; in assay [3] it was 87.3%; in [4] it was 101%; in [5], 110%; in [6] it was 93.2%. Also, the growth in assay [7] was 80.6%; in assay [8] it was 94.6%; in assay [9] it was 100%; in [10] it was 107%; in [11], 108%; in assay [12], 99.9%. The growth in assay [13] is 93.2%; in assay [14], 109%; in assay [15], 110%; in [16], 106%; in [17] it was 108%; in assay [18], 102%. Further, the figures for the growth in [19] and in [20] were 96.5% and 94.8%, respectively.
